A selection: hits, their analogues and other compounds. The true share with any hit is near 11%.
USP28 inh: blocks human USP28 ubiquitin-rhodamine cleavage | Q96RU2 | purified USP28, Ub-rhodamine cleavage fluorescence, 30 min | inhibition, % at 25 µM | 47,000 compounds, 3% hits | AID 1645857
Target sequence (Q96RU2 whole entry, looked up): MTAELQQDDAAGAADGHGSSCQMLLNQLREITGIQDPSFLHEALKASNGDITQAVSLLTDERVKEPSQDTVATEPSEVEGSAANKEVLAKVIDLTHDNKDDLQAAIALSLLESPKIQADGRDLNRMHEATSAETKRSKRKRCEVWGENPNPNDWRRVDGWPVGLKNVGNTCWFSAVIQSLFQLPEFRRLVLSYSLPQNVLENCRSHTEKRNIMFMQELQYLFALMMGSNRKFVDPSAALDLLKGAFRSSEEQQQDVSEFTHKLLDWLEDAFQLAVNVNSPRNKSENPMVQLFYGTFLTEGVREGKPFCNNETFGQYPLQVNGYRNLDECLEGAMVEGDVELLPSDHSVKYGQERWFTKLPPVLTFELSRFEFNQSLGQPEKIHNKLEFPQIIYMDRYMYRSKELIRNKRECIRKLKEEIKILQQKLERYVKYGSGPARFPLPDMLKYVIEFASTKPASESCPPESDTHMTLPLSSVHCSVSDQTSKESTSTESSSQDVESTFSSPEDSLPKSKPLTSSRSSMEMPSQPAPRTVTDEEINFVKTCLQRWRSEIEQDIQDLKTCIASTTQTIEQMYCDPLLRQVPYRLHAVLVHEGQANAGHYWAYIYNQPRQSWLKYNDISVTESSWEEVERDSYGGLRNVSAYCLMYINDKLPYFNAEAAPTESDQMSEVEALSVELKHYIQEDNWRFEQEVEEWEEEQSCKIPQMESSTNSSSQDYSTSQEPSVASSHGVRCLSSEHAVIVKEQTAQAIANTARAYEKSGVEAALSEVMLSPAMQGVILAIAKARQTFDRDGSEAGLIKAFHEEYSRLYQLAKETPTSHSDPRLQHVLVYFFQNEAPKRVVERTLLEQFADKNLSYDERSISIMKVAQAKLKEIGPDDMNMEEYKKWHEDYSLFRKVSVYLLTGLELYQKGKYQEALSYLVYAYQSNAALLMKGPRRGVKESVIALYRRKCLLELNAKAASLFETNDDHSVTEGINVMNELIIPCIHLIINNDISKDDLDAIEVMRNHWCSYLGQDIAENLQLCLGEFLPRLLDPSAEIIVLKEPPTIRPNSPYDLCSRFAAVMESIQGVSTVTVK
USP17 inh: inhibitors of human USP17 deubiquitinase. 47,000 compounds, 6.5% hits. inhibition, % at 50 µM. purified USP17, Ub-rhodamine cleavage fluorescence, 3 h. A8MUK1
OTUD3 inh: blocks human OTUD3 ubiquitin-rhodamine cleavage; Q5T2D3; purified OTUD3, Ub-rhodamine fluorescence, 2 h; inhibition, % at 25 µM; AID 1645858; 47,000 compounds, 0.7% hits
USP30 block: inhibitors of human USP30 deubiquitinase. Q70CQ3. purified USP30, Ub-rhodamine cleavage fluorescence. inhibition, % at 25 µM. 47,000 compounds, 5.3% hits
* hit, by the source's call. No stated cut-off is given here; in the data, active means inhibition above about 30%; inactive means the rest.

Screening O=C(Cc1cccc(F)c1)NCC(=O)Nc1nc2ccccc2[nH]1 returned USP28 inh 2, USP17 inh 21, OTUD3 inh -2 and USP30 block 2.
For Cc1ccc(NC(=O)N2C[C@@H]3c4nccn4-c4ccccc4[C@@H]3C2)cc1 the results were USP28 inh -18, USP17 inh -15, OTUD3 inh -9 and USP30 block 0.
Screening COc1ccccc1CN1C(=O)c2ccccc2CC1(C)C(=O)NC1CCCCCC1 (stereo not drawn) returned USP28 inh 5, USP17 inh 6, OTUD3 inh 4 and USP30 block 9.
`COc1cnc(CSc2ccc(F)cc2)cc1OCC(=O)Nc1ccccc1F` gave USP28 inh 7, USP17 inh 41*, OTUD3 inh 3 and USP30 block 43*.
`CCN1CCN(c2nc(Nc3ccc(Cl)cc3C)c3nccnc3n2)CC1` gave USP28 inh -23, OTUD3 inh -27 and USP30 block -59.
`COc1cc(OC)cc(C(=O)Nc2cnc(-c3ccccc3)nc2)c1` gave USP28 inh 14, USP17 inh 52*, OTUD3 inh 23 and USP30 block 17.
O=C1CCSc2c1cccc2C(=O)Nc1cccc(C(F)(F)F)c1 was read as USP28 inh 12, USP17 inh 5, OTUD3 inh 4 and USP30 block 7.
`CCN(c1ccccc1)S(=O)(=O)c1ccc(C(=O)Nc2cccc(NC(C)=O)c2)cc1` gave USP28 inh -8, USP17 inh -16, OTUD3 inh -17 and USP30 block -25.
For O=C(Nc1ccc(Cl)cc1)c1noc2c1CCCC2 the results were USP28 inh 18, USP17 inh 18, OTUD3 inh 7 and USP30 block 35*.
For O=C(Nc1nc2ccccc2s1)C1CN(C(=O)c2cnccn2)C1 the results were USP28 inh 0, USP17 inh -19, OTUD3 inh -9 and USP30 block -3.
`COc1ccc(CNC(=O)Nc2cccc3ccccc23)cc1` gave USP28 inh 24, USP17 inh 92*, OTUD3 inh 16 and USP30 block 38*.
`COc1ccccc1NC(=O)c1cc(S(=O)(=O)N2CCCc3ccccc32)ccc1F` gave USP28 inh 0, USP17 inh 43*, OTUD3 inh 10 and USP30 block 11.
Screening O=C(NCC(c1ccccc1)N1CCCC1)c1cc(-c2ccc3c(c2)OCCO3)on1 (stereo not drawn) returned USP28 inh 1, USP17 inh -8, OTUD3 inh -29 and USP30 block -79.
Cc1cccc(Cn2cnc3c(nnn3Cc3ccccc3F)c2=O)c1 was read as USP28 inh 30*, USP17 inh 23, OTUD3 inh 25 and USP30 block -44.
`CCOc1cccc(CNc2nc3ccncc3n(Cc3ccccc3)c2=O)c1` gave USP28 inh -15, USP17 inh 28, OTUD3 inh -12 and USP30 block 36*.
Screening CCCCc1ccc(NC(=O)CCc2c(C)nc3nc[nH]n3c2=O)cc1 returned USP28 inh 2, USP17 inh 1, OTUD3 inh -1 and USP30 block 9.
`COc1cccc(C(=O)Nc2ccccc2C(=O)NCCc2ccccc2)c1` gave USP28 inh 13, USP17 inh 29, OTUD3 inh 10 and USP30 block 49*.
COc1cccc(CCC(=O)N2CCN(c3ccc(CN4CCC(N(C)C)CC4)cn3)CC2)c1 was read as USP28 inh -41, OTUD3 inh -25 and USP30 block -86.
COc1ccc(C(=O)Nc2ccc3c(c2)Sc2ncccc2C(=O)N3C)cn1 was read as USP28 inh 65*, USP17 inh 7, OTUD3 inh -3 and USP30 block -35.
Screening O=C(NCc1ccc(F)cc1)c1nc(CS(=O)(=O)c2ccccc2)no1 returned USP28 inh -4, USP17 inh -8, OTUD3 inh -9 and USP30 block -21.
Screening Fc1cccc(Oc2nc(CN3CCOCC3)nc3sc4c(c23)CCCC4)c1 returned USP28 inh 7, USP17 inh -14, OTUD3 inh -6 and USP30 block -78.
Screening COCCNC(=O)c1ccc(-c2ccc(N3CCCCC3)nc2)cc1 returned USP28 inh 23, USP17 inh 68*, OTUD3 inh 13 and USP30 block 31*.
`Cc1ccc(N2CCN(CCc3nc4cc(NC(=O)Nc5ccccc5)ccc4n3C)CC2)cc1` gave USP28 inh -1, USP17 inh 43*, OTUD3 inh 0 and USP30 block 8.

Source: PubChem
